The source of these data is ChEMBL document CHEMBL4513216, “Probing the Open Global Health Chemical Diversity Library for Multistage-Active Starting Points for Next-Generation Antimalarials” (ACS Infect Dis, 2020).

Molecules are shown by their SMILES. Screen size: about 68,000 compounds; about 2,700 (4%) showed an effect of 50% or more. Only a selection was taken, and strong results are over-represented in it overall.

In this test the test system is Plasmodium berghei. The test can be described thus: Screen against P. berghei liver stage (PbLuc), transformed with Luciferase, at 2uM. Type of test: functional, HepG2. The conditions noted are these: tested at 2 uM.
As to `O=C(NCC1OCCc2cn(CC3CCOCC3)nc21)c1ccsc1` (stereo unspecified), the INHIBITION was found to be -40.44%.

On to `CCc1nccn1C1CCCN(C(=O)c2ccc3c(c2)nnn3C)C1` (stereo unspecified), for which the INHIBITION is 58.05%.

In the case of `CCCNC(=O)C1CCN(CC2(O)CCC(C)CC2)CC1` (stereo unspecified), the INHIBITION is 50.03%.

As for `O=C(Cc1ccccn1)N1CCn2cc(Cn3cncn3)nc2C1`, the INHIBITION was -33.15%.

With `O=C(Nc1ccccc1)C1CN(C(=O)c2cccs2)CC12CCOCC2` (stereo unspecified), the INHIBITION is reported as -36.65%.

With `CNC(=O)c1cccc(C2CNCCN2C(=O)c2ccn(C)n2)c1` (stereo unspecified), the INHIBITION is recorded as 24.56%.

Consider `CC(=O)c1cccc(NC(=O)CCn2nc(-c3cccs3)oc2=O)c1`, for which the INHIBITION is reported as 15.28%.

For `CCCc1n[nH]c(C2CN(C(=O)c3cc(F)ccc3OC)CCO2)n1` (stereo unspecified), the INHIBITION was found to be -29.94%.

Take `CC(=O)N1CCN(Cc2ccc(F)cc2)CC2(CC(=O)N(C)C2)C1` (stereo unspecified): the INHIBITION was 44.68%.

On to `CCOCCn1c(=O)[nH]c2cc(C(=O)N(C)Cc3nc(C)cs3)ccc21`, for which the INHIBITION turned out to be 51.98%.

With `Cc1ccc2c(c1)C(=O)NCC1(CCN(C(=O)c3scnc3C)CC1)O2`, the INHIBITION is -2.31%.

Take `CC(C)Nc1ncnc2c1CCN(C(=O)NCc1cccc(F)c1)CC2`: the INHIBITION worked out at -36.75%.

As for `CCC(O)CN1CCN(C(=O)c2ccn(-c3cccc(F)c3)n2)CC1` (stereo unspecified), the INHIBITION is 52.3%.

As for `CCN(CCOC)C(=O)c1cc(COc2ccc3c(c2)CCCC3)on1`, the INHIBITION is listed as 29.89%.

In the case of `COc1ccccc1CN1C[C@@H](F)[C@@H](OCc2nc3cnccc3[nH]2)C1`, the INHIBITION is given as 14.89%.

Regarding `CNc1cc(C)nc(C2COCCN2Cc2csc(C)n2)n1` (stereo unspecified), the INHIBITION came to 52.03%.

In the case of `CN(C)Cc1nnc(C2CCCN(c3nccc4ccccc34)C2)n1C` (stereo unspecified), the INHIBITION is on record as 63.01%.

On to `COCC(NC(=O)c1ccc[nH]1)c1cccc(C(F)(F)F)c1` (stereo unspecified), for which the INHIBITION was 11.28%.

As to `O=C(Cc1ccsc1)N1CCN(CCOc2ccccc2)CC1`, the INHIBITION is 6.17%.

Turning to `O=C(CCNS(=O)(=O)c1ccc(F)cc1)NCc1ccoc1`, the INHIBITION is recorded as 12.01%.

For `CC(C)N(C)S(=O)(=O)c1ccc2c(c1)CCN(C(=O)c1cscn1)C2`, the INHIBITION is on record as -68.29%.

As to `O=C(NC1CC1)N1C[C@H]2CN(c3ccccc3)C(=O)[C@H]2C1`, the INHIBITION came out at -0.9%.

On to `O=C(CCC(=O)NCc1cccc(Br)c1)NCCN1CCCC1`, for which the INHIBITION was -64.94%.

Turning to `COCCN1CCCC(O)(CN2CCN(c3cc(C)ccn3)CC2)C1=O` (stereo unspecified), the INHIBITION is 17.6%.

`Cc1ncsc1CNC(=O)N1CCN(Cc2ccccc2)C[C@H]1C`: the INHIBITION is 37.41%.

As for `COCCc1noc(CN(C)C2CCCN(c3cccnn3)C2)n1` (stereo unspecified), the INHIBITION is 1.07%.

With `COc1cccc(NC(=O)N(CCC(F)(F)F)C[C@H](O)CO)c1`, the INHIBITION amounted to 50.6%.

As to `Cc1cccc(C2(NCCCS(C)(=O)=O)CCCC2)c1`, the INHIBITION is 36.28%.

With `COCCCNC(=O)c1cn(C(C)C)cc2c(=O)[nH]nc1-2`, the INHIBITION was found to be 15.34%.

For the compound `Cn1cc(CN2CCC3(CC2)CN(c2cccnc2)C(=O)CO3)cn1`, the INHIBITION is -56.25%.

As to `Fc1cccc(N2CCc3ncnc(N4CCOCC4)c3CC2)c1`, the INHIBITION was found to be -7.49%.

`CCn1cnnc1C1CCN(C(=O)c2cccc(-n3cccc3)c2)CC1`: the INHIBITION is on record as -6.48%.

On to `CCc1noc(CN(CC)C(=O)CC2C(=O)NCCN2CC(C)(C)C)n1` (stereo unspecified), for which the INHIBITION is given as 43.6%.

Regarding `COc1cccc(CC(=O)N2CCc3ncnc(C)c3CC2)c1`, the INHIBITION is on record as 19.49%.

In the case of `CC(CC(=O)NCCNS(C)(=O)=O)C1CCCCC1` (stereo unspecified), the INHIBITION is -13.76%.

On to `CC(=O)NCC(=O)N1Cc2cc(C#N)ccc2C1c1cnco1` (stereo unspecified), for which the INHIBITION is on record as -9.91%.

As for `CC(Sc1nnc(C2CC2)n1CC(N)=O)c1ccc(Cl)cc1` (stereo unspecified), the INHIBITION is -87.32%.

Regarding `Cc1cc(-c2c(C)c(-c3cnn(C)c3)nc(N)c2C#N)oc1C`, the INHIBITION stood at 23.43%.

For `COc1cc(N2C[C@H]3CN(Cc4ccccn4)C[C@H]3C2)ncn1`, the INHIBITION was found to be -37.2%.

Regarding `O=C1CC(c2ccc(O)cc2)c2sc(C(=O)O)c(-c3ccccc3)c2N1` (stereo unspecified), the INHIBITION turned out to be 20.4%.

For the compound `O=C(NCCc1ccccc1)NCC(O)c1cccs1` (stereo unspecified), the INHIBITION is on record as 1.48%.

Regarding `CC(NCc1c(C(C)C)nn(C)c1N(C)C)C(=O)NC1CCCC1` (stereo unspecified), the INHIBITION is on record as 10.04%.

With `Cc1nc2c(c(NC(C)C)n1)CCN(C(=O)CCO)CC2`, the INHIBITION is given as -13.61%.

On to `O=C(COc1cccc2c1CCC2=O)NCc1ccccc1Cl`, for which the INHIBITION is reported as -21.15%.

In the case of `CN1CCC(O)(CNC(=O)c2cc(COc3cccc(F)c3)[nH]n2)CC1`, the INHIBITION is -13.79%.

Take `COCCNC(=O)C1(Cc2ccccc2-c2ccncc2)CCOCC1`: the INHIBITION worked out at 52.82%.

For the compound `CC(C)c1nsc(NC2CCOC3(CCCC3)C2)n1` (stereo unspecified), the INHIBITION is given as 30.06%.

Regarding `Cc1ccc(CN2CCN(c3ncccc3C(N)=O)CC2CCO)cc1` (stereo unspecified), the INHIBITION is recorded as 3.92%.

Consider `COc1cccc(OCCc2cncc(C(N)=O)c2)c1`, for which the INHIBITION was -18.52%.

Turning to `COc1ccc(C2SCC(=O)Nc3n[nH]cc32)c(OC)c1OC` (stereo unspecified), the INHIBITION is recorded as 2.66%.

Turning to `CC(=O)NCCCSC1CCN(c2ccccc2Cl)C1=O` (stereo unspecified), the INHIBITION was 68.61%.
